Source: PubChem BioAssay (NCI)
About 83,000 compounds went through this panel and 20% of them were active in at least one assay; those are over-represented in the sample as a whole.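 Testing used 96-well plates and a 48-hour single-concentration exposure. Example: -40 means 40% of the starting cells died.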 Unmarked numbers belong to inactive results. Calls of active or inactive are those of the source. The calls were made as follows: active = growth percent below 10; inactive = the rest.

Test system: MDA-MB-468 breast
Test: NCI-60 one-dose screen, 48 h (100 = growth as untreated, 0 = no growth, -100 = all killed)
Details: 10 µM unless noted

SMILES	growth
O=S(=O)(NCCCNc1cc(-c2cn(-c3ccccc3)nc2-c2cccc(O)c2)ccn1)c1ccc(Br)cc1	-27.4% (active)
CN1C(=O)N(C)C2Nn3c(s/c(=C4\C(=O)N(CCc5ccccc5)c5ccccc54)c3=O)=NC21 (centres undefined)	39%
O=C(CN1N=C(c2ccc(F)cc2)CCC1=O)Nc1nccs1	94.6%
C=C1CCC2C(C)(CO)C(O)CCC2(C)C1C/C=C1/C(=O)OCC1O/C=C/c1ccccc1 (centres undefined)	80.5%
